PubChem BioAssay
Several values for one entry are separate records, joined by “and”; a condition that tells them apart may be missing. Identical values can stand only once. Activity calls are given as the source filed them.

Assays:
[1] = small molecules captured by biotinylated probe aFSTL3 – biochemical, small-molecule microarray, fluorescence 635/667, stem cell growth factor project, primary screen (AID 1064); conditions: higher = more signal;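 note: measures binding of the biotinylated anti-FSTL3 antibody to printed compounds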
[2] = binders from COS7 lysate, DM2A8 probe, primary screen, torsin A project, cell lysate, small-molecule microarray, fluorescence 635/667 (AID 1065); conditions: higher = more signal, COS7 lysate expressing mutant human TOR1A
[3] = small molecules captured by biotinylated probe aFGF2 – biochemical, small-molecule microarray, fluorescence 635/667, stem cell growth factor project, primary screen (AID 1067); conditions: higher = more signal;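 note: measures binding of biotinylated aFGF2 protein to printed compounds on slides; z-score merges feature fluorescence and signal-to-noise across triplicate slides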
[4] = small molecules captured by biotinylated probe aFGF10 – biochemical, small-molecule microarray, fluorescence 635/667, stem cell growth factor project, primary screen (AID 1071); conditions: higher = more signal;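 note: score merges 667 nm spot intensity and signal to noise from triplicate slides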
[5] = molecular target: Neurogenic locus notch homolog protein 2 (Homo sapiens) (UniProt Q04721); assay: small molecules binding Notch2 protein – biochemical, small-molecule microarray, 635 nm fluorescence, stem cell growth factors, primary screen (AID 1073); conditions: higher = more signal
[6] = molecular target: Pro-neuregulin-1, membrane-bound isoform (Homo sapiens) (UniProt Q02297); assay: small molecules binding neuregulin-1 protein – biochemical, small-molecule microarray, fluorescence 635/667, psychiatric disease protein project, primary screen (AID 1075); conditions: NRG1 binding, 635 nm fluorescence, higher = more signal;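 note: score combines 667 nm spot fluorescence with signal to noise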
Chain of Pro-neuregulin-1, membrane-bound isoform (Homo sapiens) (Q02297 whole entry, looked up, the tested form may be a part, canonical isoform): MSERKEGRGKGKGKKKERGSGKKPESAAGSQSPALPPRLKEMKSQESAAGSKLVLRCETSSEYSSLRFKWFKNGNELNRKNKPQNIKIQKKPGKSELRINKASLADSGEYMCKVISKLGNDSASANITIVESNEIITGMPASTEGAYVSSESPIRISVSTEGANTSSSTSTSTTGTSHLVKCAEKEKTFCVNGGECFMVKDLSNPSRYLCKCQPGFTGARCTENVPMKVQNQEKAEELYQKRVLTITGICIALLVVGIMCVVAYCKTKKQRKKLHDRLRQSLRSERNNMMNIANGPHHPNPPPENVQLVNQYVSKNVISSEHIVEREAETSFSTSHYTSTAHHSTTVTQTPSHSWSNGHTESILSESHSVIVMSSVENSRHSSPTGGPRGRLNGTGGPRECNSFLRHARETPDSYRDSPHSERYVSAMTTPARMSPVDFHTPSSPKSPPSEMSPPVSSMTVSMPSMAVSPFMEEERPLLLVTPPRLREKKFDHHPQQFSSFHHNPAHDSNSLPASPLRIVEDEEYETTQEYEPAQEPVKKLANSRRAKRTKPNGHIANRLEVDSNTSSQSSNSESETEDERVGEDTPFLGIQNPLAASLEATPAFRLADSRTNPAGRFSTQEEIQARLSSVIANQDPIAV

[7] = tested on: Neuregulin-1 EGF-like domain; assay: small molecules binding NRG1 EGF domain – biochemical, small-molecule microarray, 635 nm fluorescence, primary screen (AID 1081); conditions: higher = more signal;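 note: binding of the protein to compounds printed on small-molecule microarray slides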
[8] = FRG1 expression reporter modulators in myotubes – cell-based, C2C12 myotubes, firefly/Renilla luciferase, luminescence, FRG1 inhibition for FSHD, primary screen (AID 1084); conditions: FRG1 promoter luciferase, higher = more signal, called active from +8 up or from −8 down
[9] = small molecules captured by biotinylated probe aFST – biochemical, small-molecule microarray, fluorescence 635/667, stem cell growth factor project, primary screen (AID 1086); conditions: higher = more signal;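 note: score merges 667 nm fluorescence with signal-to-noise of each printed compound spot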
[10] = binders of probe aHhip on microarray, primary screen, stem cell growth factor project, biochemical, small-molecule microarray, fluorescence 635/667 (AID 1087); conditions: higher = more signal;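 note: score merges spot fluorescence at 667nm with spot signal to noise ratio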
[11] = tested on: PRMT1 (protein arginine N-methyltransferase 1); assay: small molecules binding arginine methyltransferase PRMT1 – biochemical, small-molecule microarray, 635 nm fluorescence, primary screen (AID 1088); conditions: higher = more signal;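 note: binding of Prmt1 protein to compounds spotted on small-molecule microarray slides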
[12] = growth effects on S. cerevisiae YJM789 – YJM789 clinical isolate, OD600, 24 h, basal, primary screen (AID 1089); conditions: higher = more signal, called active from +8 up or from −8 down;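 note: growth of clinical yeast isolate S. cerevisiae YJM 789 seeded 1000 cells per well; test concentration not given here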
[13] = S. pombe growth modifiers, basal conditions – strain 972, OD600, 24 h, no modulator, primary screen (AID 1090);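 note: basal condition with compound alone and no growth modifier present; test concentration not given here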; conditions: S. pombe 972 growth, higher = more signal, called active from +8 up or from −8 down
[14] = budding yeast growth modifiers under rapamycin – strain BY4716, OD600, 96 h, primary screen (AID 1091); note: test concentration not given here; conditions: S. cerevisiae BY4716 + rapamycin, higher = more signal, called active from +8 up or from −8 down
[15] = molecular target: Torsin-1A-interacting protein 2 (Homo sapiens) (UniProt Q8NFQ8); assay: small molecules binding lysate-expressed LULL1 – cell lysate, human LULL1 lysate, 635/667 nm fluorescence, primary screen (AID 1092); conditions: small-molecule microarray, hLULL1 lysate binding, 635 nm fluorescence; higher = more signal;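 note: probe is lysate of COS7 cells overexpressing human LULL1; score merges per-feature 667 nm fluorescence with signal-to-noise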
Chain of Torsin-1A-interacting protein 2 (Homo sapiens) (Q8NFQ8 whole entry, looked up): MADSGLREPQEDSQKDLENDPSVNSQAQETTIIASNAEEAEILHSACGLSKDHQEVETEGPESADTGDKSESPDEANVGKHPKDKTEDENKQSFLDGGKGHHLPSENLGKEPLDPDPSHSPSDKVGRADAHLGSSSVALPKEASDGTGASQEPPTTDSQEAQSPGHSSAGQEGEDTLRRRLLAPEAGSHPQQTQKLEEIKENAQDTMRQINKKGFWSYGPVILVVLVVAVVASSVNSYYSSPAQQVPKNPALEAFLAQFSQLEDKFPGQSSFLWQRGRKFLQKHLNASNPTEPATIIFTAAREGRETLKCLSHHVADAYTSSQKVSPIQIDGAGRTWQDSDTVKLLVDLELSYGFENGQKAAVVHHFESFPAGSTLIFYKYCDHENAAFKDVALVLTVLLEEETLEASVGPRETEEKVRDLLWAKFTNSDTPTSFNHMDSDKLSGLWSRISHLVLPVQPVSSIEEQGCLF

[16] = optical density change of DRC41 E. coli – strain DRC41, OD650, 24 h, E. coli filamentation project, primary screen (AID 1093);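 note: MC1000 strain lacking acrAB efflux and sulA so SOS filamentation is blocked; test concentration not given here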; conditions: E. coli DRC41 growth, higher = more signal, called active from +8 up or from −8 down
[17] = probe aLefty2 binding to arrayed compounds – biochemical, biotinylated probe, 635/667 nm fluorescence, primary screen (AID 1094); conditions: small-molecule microarray, higher = more signal;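 note: score merges spot fluorescence near 667 nm with spot signal-to-noise ratio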
[18] = tested on: Noggin (protein binding on small-molecule microarray); assay: small molecules binding Noggin protein – biochemical, 635/667 nm fluorescence, primary screen (AID 1095); conditions: 635 nm fluorescence, higher = more signal;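 note: score merges 667 nm feature fluorescence with signal to noise over triplicate slides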
[19] = molecular target: Neurogenic locus notch homolog protein 3 (Homo sapiens) (UniProt Q9UM47); assay: small molecules binding NOTCH3 protein – biochemical, 635/667 nm fluorescence, primary screen (AID 1096); conditions: small-molecule microarray, 635 nm fluorescence, higher = more signal
Chain of Neurogenic locus notch homolog protein 3 (Homo sapiens) (Q9UM47 whole entry, looked up): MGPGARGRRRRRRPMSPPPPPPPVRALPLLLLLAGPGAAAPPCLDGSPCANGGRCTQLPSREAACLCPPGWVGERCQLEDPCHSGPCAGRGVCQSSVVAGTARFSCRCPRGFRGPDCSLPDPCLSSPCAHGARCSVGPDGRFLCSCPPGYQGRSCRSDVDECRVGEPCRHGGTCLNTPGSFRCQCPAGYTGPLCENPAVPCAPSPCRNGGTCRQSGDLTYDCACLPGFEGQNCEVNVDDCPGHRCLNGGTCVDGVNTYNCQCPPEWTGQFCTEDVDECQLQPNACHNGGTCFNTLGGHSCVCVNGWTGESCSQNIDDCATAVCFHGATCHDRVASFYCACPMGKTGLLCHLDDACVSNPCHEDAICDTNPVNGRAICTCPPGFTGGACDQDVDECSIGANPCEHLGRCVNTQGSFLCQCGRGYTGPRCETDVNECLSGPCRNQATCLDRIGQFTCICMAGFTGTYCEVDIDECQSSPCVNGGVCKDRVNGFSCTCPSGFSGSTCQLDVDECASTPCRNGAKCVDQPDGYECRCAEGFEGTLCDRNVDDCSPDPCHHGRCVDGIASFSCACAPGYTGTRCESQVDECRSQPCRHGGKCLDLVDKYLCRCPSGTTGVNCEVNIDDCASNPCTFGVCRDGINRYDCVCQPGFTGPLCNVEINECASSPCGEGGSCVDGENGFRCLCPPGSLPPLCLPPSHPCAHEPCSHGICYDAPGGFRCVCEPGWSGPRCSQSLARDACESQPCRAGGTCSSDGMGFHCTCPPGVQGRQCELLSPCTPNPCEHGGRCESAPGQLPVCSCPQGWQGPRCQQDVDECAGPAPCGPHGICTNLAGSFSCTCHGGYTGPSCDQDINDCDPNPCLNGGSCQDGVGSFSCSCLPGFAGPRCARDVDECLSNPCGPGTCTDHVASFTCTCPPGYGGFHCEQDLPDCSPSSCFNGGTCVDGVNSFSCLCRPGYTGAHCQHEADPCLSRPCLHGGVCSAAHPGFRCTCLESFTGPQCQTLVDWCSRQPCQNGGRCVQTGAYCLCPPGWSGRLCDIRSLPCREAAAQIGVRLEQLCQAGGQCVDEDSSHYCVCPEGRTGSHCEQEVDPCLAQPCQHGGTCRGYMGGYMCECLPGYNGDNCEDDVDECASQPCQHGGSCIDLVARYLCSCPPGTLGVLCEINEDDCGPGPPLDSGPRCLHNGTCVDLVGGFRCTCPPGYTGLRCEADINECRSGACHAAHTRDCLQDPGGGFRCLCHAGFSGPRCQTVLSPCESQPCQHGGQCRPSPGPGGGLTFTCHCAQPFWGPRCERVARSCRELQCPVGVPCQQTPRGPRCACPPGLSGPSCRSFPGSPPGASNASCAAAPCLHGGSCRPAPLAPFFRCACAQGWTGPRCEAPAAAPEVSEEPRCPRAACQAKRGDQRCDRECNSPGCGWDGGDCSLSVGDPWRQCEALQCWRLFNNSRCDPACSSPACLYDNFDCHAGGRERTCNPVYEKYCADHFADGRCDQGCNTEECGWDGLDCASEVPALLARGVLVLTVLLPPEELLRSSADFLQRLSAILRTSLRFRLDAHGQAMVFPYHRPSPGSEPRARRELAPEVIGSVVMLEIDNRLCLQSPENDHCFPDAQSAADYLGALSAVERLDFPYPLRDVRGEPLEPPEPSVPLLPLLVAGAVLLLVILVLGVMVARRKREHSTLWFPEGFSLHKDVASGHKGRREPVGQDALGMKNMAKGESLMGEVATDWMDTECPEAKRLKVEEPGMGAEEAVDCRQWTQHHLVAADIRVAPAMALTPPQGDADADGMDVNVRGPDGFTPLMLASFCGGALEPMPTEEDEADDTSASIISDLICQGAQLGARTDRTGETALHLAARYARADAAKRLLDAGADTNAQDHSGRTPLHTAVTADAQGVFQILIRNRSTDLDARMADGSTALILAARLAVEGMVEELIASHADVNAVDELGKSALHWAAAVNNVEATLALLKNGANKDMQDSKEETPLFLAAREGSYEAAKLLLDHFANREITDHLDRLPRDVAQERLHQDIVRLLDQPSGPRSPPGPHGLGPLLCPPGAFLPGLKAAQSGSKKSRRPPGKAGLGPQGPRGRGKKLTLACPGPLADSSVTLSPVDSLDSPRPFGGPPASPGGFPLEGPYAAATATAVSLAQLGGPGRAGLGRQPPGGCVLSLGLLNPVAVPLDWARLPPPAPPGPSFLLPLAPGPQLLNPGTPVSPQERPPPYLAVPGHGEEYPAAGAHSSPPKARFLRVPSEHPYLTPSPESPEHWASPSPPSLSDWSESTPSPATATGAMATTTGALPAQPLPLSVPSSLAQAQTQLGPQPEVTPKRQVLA

[20] = probe aEGFR binding to arrayed compounds – biochemical, biotinylated probe, 635/667 nm fluorescence, primary screen (AID 1097); conditions: small-molecule microarray, higher = more signal;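 note: probe is a biotinylated anti-EGFR antibody binding compounds printed on slides; score combines fluorescence near 667 nm and signal to noise of each spot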

Structure (SMILES)	composite z-score [1]	composite z-score [2]	composite z-score [3]	composite z-score [4]	composite z-score [5]	composite z-score [6]	composite z-score [7]	z-score [8]	composite z-score [9]	composite z-score [10]	composite z-score [11]	z-score [12]	z-score [13]	z-score [14]	composite z-score [15]	z-score [16]	composite z-score [17]	composite z-score [18]	composite z-score [19]	composite z-score [20]
COC(=O)C1=C(C)N(Cc2ccccc2)[C@]23O[C@](C(=O)OC)(C(=O)N2[C@@H]1c1ccccc1)[C@H]1C(=O)N(C)C(=O)[C@H]13	-0.342 and -0.556	0.117 and 0.134	-0.137 and -0.0212	0.566 and 0.842	0.585 and 0.405	1.14 and -0.0494	1.17 and 0.892	-0.564 (inactive) and 0.0169 (inactive)	0.271 and 0.2	0.0439 and -0.121	1.42 and 0.289	-0.458 (inactive) and -0.907 (inactive)	-0.0692 (inactive) and -1.06 (inactive)	0.609 (inactive) and -0.776 (inactive)	1.9 and 0.741	1.12 (inactive) and 0.684 (inactive)	-0.0831 and -0.125	1.35 and 0.752	0.877 and 0.903	-0.0967 and 0.128
C=C[C@@H](C)[C@@H](O)c1ccc(OCCO)cc1	1.01 and 0.0727	-1.44 and -0.971	-0.232 and -0.273	-1.47 and -1.27	-1.86 and -1.3	-0.408 and -0.496	-0.477 and -0.674	4.33 (inactive) and 1.84 (inactive)	-1.9 and -0.848	-0.242 and -0.644	-0.851 and 0.0376	0.0436 (inactive) and -2.75 (inactive)	0.162 (inactive) and -0.815 (inactive)	-0.607 (inactive) and 0.262 (inactive)	-1.11 and -0.508	-0.0921 (inactive) and 1.12 (inactive)	0.0893 and 0.2	-1.72 and -1.7	-0.574 and -0.377	-0.397 and -0.374
CCCCN1CC=CC23O[C@@H]4C=CCCOC(=O)C4[C@H]2C(=O)N(C(C)CO)[C@@H]3C1=O (stereo not given in full)	0.385 and 0.252	-0.371 and 0.204	-0.0753 and -0.135	-0.228 and 0.292	-0.921 and -0.936	1.1 and 0.324	0.839 and 1.04	0.489 (inactive) and -0.469 (inactive)	-0.337 and 0.104	-0.137 and 0.251	0.275 and -0.575	-0.601 (inactive) and 1.38 (inactive)	-0.158 (inactive) and 1.52 (inactive)	-0.164 (inactive) and 0.868 (inactive)	3.12 and -0.0307	-0.164 (inactive) and 0.287 (inactive)	-0.179 and -0.0421	-0.72 and -0.244	-0.391 and -0.4	-0.221 and 0.0329
C=CCN(C(=O)C1N(C(C)(C)CO)C(=O)C2C(C(=O)O)C3C=CC21O3)c1ccc(OC)cc1 (stereo not given)	1.84 and 1.41	-1.16 and -1.03	-0.237 and -0.195	-1.49 and -0.243	-1.71 and -1.79	-0.16 and -1.32	0.493 and -0.364	1.63 (inactive) and -0.0127 (inactive)	-0.898 and -1.25	-0.169 and -0.204	-0.504 and -1.28	0.0659 (inactive) and 1.13 (inactive)	-1.08 (inactive) and 0.202 (inactive)	0.558 (inactive) and 0.921 (inactive)	0.841 and 0.2	2.3 (inactive) and 1.15 (inactive)	0.0499 and 0.0174	-2.91 and -3.66	-0.702 and -1.29	-0.263 and -0.315
